EphB4 antag = EphB4-ephrin-B2 interaction antagonists, primary screen, biochemical, TNYL-RAW peptide probe, fluorescence polarization; Ephrin type-B receptor 4 (Homo sapiens), P54760; EphB4 LBD / TNYL-RAW-Alexa532 peptide; inhibition, % at 7 µM; 97,000 compounds, 0.15% hits;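 active = inhibition above the screen-wide mean inhibition plus 3 SD, cut at about 15% in these data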;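 note: 0% = DMSO wells and 100% = excess unlabeled TNYL-RAW peptide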
Target sequence (P54760 whole entry, looked up, the tested form may be a part): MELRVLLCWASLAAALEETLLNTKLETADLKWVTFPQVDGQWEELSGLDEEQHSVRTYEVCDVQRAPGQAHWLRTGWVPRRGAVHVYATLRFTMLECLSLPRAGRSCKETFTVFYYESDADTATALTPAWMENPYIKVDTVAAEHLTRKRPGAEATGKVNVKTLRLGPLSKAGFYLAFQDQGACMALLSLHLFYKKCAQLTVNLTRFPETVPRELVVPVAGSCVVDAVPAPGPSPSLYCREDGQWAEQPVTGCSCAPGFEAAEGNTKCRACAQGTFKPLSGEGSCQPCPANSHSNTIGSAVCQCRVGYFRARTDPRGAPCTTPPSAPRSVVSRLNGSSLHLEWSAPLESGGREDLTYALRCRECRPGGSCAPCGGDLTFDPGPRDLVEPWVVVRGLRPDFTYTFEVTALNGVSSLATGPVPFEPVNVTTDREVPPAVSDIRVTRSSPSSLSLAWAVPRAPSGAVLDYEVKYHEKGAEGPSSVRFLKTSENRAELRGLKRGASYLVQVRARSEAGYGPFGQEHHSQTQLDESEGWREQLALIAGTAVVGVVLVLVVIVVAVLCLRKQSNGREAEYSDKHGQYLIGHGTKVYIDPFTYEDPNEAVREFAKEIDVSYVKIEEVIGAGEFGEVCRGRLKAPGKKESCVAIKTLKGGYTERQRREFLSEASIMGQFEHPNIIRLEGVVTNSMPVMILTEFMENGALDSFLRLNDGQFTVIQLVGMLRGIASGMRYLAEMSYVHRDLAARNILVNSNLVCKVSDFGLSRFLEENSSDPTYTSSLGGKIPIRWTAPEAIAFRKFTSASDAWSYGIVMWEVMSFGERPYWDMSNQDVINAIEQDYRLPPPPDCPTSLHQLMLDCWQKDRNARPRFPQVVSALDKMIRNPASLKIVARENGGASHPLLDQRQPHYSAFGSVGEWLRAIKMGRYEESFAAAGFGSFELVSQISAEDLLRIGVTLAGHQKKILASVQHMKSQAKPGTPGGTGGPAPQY
CYP2C19 activ = human CYP2C19 activators, primary screen, biochemical, luminescence; activation factor at 5 µM; AID 1025, 2008; recombinant CYP2C19, luciferin-H EGE luminescence; stronger effect = higher value; 0 = fully inhibited enzyme, 1 = untreated enzyme; 96,000 tested, under 10 active;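 active = activation factor of at least 2 at 5 µM in the primary screen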;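 note: 0 = wells with 2.5 mM tranylcypromine and 1 = vehicle-only wells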
CYP2C9 inh = blockers of cytochrome P450 2C9 activity – biochemical, luminescence, ADME assay, primary screen. P11712. inhibition, % at 5 µM. 96,000 compounds, 20% hits. AID 777, 2007. CYP2C9 Supersomes, luciferin-H conversion;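 active = blocking of liver enzyme CYP2C9 beyond about 50% at 5 µM, limit read from the data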
CYP2C9 act = human CYP2C9 activators, primary screen, biochemical, luminescence | recombinant CYP2C9, luciferin-H conversion; stronger effect = higher value; factor 1 = untreated enzyme, 0 = blocked | activation factor at 5 µM | 96,000 compounds, 1.4% hits | AID 1024, 2008;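 active = activation factor of 2 or more for CYP2C9 at a 5 µM dose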;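 note: 0 = sulfaphenazole-blocked wells and 1 = vehicle-only wells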
CYP2C19 inh = blockers of cytochrome P450 2C19 activity – biochemical, luminescence, ADME assay, primary screen; CYP2C19 Supersomes, luciferin-H EGE luminescence, 30 min; P33261; 96,000 compounds, 21% hits; AID 778, 2007; inhibition, % at 5 µM;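 active = CYP2C19 inhibition above a set limit at 5 µM in the primary screen, cut at about 50% in these data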;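 note: plate controls were negative control wells for no effect and 2.5 mM tranylcypromine positive control for full effect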
Numbers without * were called inactive; . = no result shown. Rows were chosen to be rich in hits. Some 27% of all compounds tested hit in one or more screens of this group.

SMILES | EphB4 antag | CYP2C19 activ | CYP2C9 inh | CYP2C9 act | CYP2C19 inh
CCn1c(SCC(=O)Nc2ccccc2C)nnc1-c1ccccc1O | -6 | 0.4 | 51* | 0.5 | 57*
CCN1CCn2c1nc(N1CCOCC1)nc2=O | 4 | 1.1 | -8 | 1.1 | -8
CC(=O)NC(CC(=O)Nc1ccc(S(=O)(=O)N2CCCC2)cc1)c1ccccc1 (stereo not drawn) | 6 | 0.9 | 52* | 0.5 | 12
COc1nc(N(C)C)nc(N(OC)S(=O)(=O)c2ccccc2Cl)n1 | . | 0.1 | 72* | 0.3 | 90*
COC(=O)c1ccc(C(=O)OC)c(NC(=O)CSc2nnc(-c3ccccc3Cl)o2)c1 | -10 | . | . | . | .
CCc1ccc2[nH]c(=O)c(CN(Cc3ccc(F)cc3)C(c3nnnn3CCN3CCOCC3)C(C)C)cc2c1 (stereo not drawn) | 6 | 0.9 | -1 | 1 | 8
N#CCSc1nnc(-c2ccccc2O)n1Cc1ccccc1 | -3 | 0.5 | 13 | 0.9 | 51*
COc1cccc(OCCn2cc(C(=O)c3ccco3)c3ccccc32)c1 | 4 | 0.1 | 98* | 0 | 86*
Cc1ccc(CNC(=O)C2C3C=CC(C3)C2C(=O)O)cc1 (stereo not drawn) | -1 | 0.5 | 13 | 0.9 | 53*
CS(=O)(=O)c1ccc2nc(NC(=O)Oc3ccccc3)sc2c1 | 1 | 0.9 | 70* | 0.3 | 11
O=C(COc1cccc(Cl)c1)Nc1nc(-c2ccc(S(=O)(=O)N3CCOCC3)cc2)cs1 | -2 | . | . | . | .
CCCCOCCCn1c(-c2ccco2)nc2nc3ccccc3nc21 | 3 | 0.5 | 52* | 0.5 | 50
CCOc1ccc(-n2c(SCC(=O)NCc3ccco3)nc3c([nH]c4ccccc43)c2=O)cc1 | 0 | . | . | . | .
Cc1ccc(C(=O)OCCN2CCN(c3ncc(C(F)(F)F)cc3Cl)CC2)cc1 | -1 | 0.8 | 26 | 0.7 | 18
CCOc1ccc(C2C(C(=O)c3cccs3)=C(O)C(=O)N2CCCn2ccnc2)cc1 (stereo not drawn) | 4 | 0.8 | 73* | 0.3 | 16
CS(=O)(=O)N1CCCC(C(=O)NCc2ccc(F)cc2Cl)C1 (stereo not drawn) | -2 | 0.9 | -13 | 1.1 | 8
O=C1Nc2ccccc2C(O)(C(=O)NCc2ccc3c(c2)OCO3)N1c1ccccc1 (stereo not drawn) | . | 0.8 | -4 | 1 | 21
N#CC1=C(N)SC(N)=C(C#N)C1CCc1ccccc1 | -9 | 0.1 | 92* | 0.1 | 85*
c1ccc2c(SCc3cn4cccnc4n3)ncnc2c1 | -5 | 0.5 | 2 | 1 | 54*
Cc1ccc(C)c(S(=O)(=O)N2CCN(CC(=O)N3CCc4ccccc4C3)CC2)c1 | -3 | 0.2 | -242 | 3.4* | 81*
Cc1ccc(-n2c(SCC(=O)NCC3CCCO3)nnc2-c2ccoc2C)cc1 (stereo not drawn) | 8 | 0.2 | 24 | 0.8 | 85*
CCn1c(SCC(=O)Nc2ccc3c(c2)OCO3)nnc1-c1ccccc1O | -6 | 0.2 | 79* | 0.2 | 76*
COCCn1c(SCC(=O)c2ccc3c(c2)OCCO3)nnc1-c1ccco1 | 3 | 0.4 | 42 | 0.6 | 65*
O=c1cc(CSc2nnnn2-c2ccccc2)nc2scc(-c3ccccc3)n12 | 4 | 0.6 | 45 | 0.6 | 38
CC(C)(C)NC(=O)NC(=O)CSc1nnc2ccccn12 | 5 | 1 | 2 | 1 | -2
SMILES | EphB4 antag | CYP2C19 activ | CYP2C9 inh | CYP2C9 act | CYP2C19 inh
O=C(CSc1ncccc1-c1nc2ccccc2[nH]1)NCc1ccco1 | 2 | 0.5 | 55* | 0.4 | 48
COc1cccc(S(=O)(=O)N2CCOCC2)c1 | 0 | 0.6 | -17 | 1.2 | 42
O=C1CC(NCc2ccccc2F)C(=O)N1c1ccccc1 (stereo not drawn) | 8 | 0.3 | 20 | 0.8 | 72*
O=C(CN1C(=O)CCC1=O)Nc1ccc(Br)cc1 | . | 0.8 | 7 | 0.9 | 15
C=CCN(C(=O)CNC(=O)c1ccco1)C(C(=O)NC1CCCCC1)c1ccc(OC)cc1 (stereo not drawn) | -12 | . | . | . | .
Cc1cc(C)n(CC(=O)N2c3ccccc3Sc3ccccc32)n1 | 7 | 0.3 | 38 | 0.6 | 67*
CCC(=O)N1N=C(c2ccc(NS(C)(=O)=O)cc2)CC1c1ccc(C)cc1 (stereo not drawn) | -3 | 0.7 | 42 | 0.6 | 29
CCC(C)C(N)C(=O)NC(CCC(=O)OCc1ccccc1)C(N)=O (stereo not drawn) | 0 | 1 | 0 | 1 | -1
Cc1ccccc1NC(=S)NCc1cccs1 | -6 | 0.5 | 16 | 0.8 | 47
Cc1occc1-c1nnc(SCC(=O)Nc2nc3ccccc3s2)o1 | 3 | 0.2 | 75* | 0.2 | 79*
CC(C)Cc1cc(C(=O)Nc2c(F)cc(F)cc2Br)no1 | 2 | 0.3 | 2 | 1 | 68*
CCOC(=O)Cc1csc(SCC(=O)Nc2sc3c(c2C(N)=O)CCC3)n1 | . | 0.7 | 50* | 0.5 | 34
COC(=O)c1ccc(OC)c(CSc2nnc(COc3ccc(OC)cc3)o2)c1 | . | 0.6 | 69* | 0.3 | 38
CS(=O)(=O)N1CCN(c2ccccc2NC(=O)c2cccnc2)CC1 | -2 | 1 | -2 | 1 | 3
CCC(CC)COC(=O)C(C#N)c1nc2ccccc2nc1N1CCOCC1 (stereo not drawn) | 5 | 0.4 | 48 | 0.5 | 56*
O=c1c2ccccc2ncn1Cc1ccco1 | 8 | 0.9 | 16 | 0.8 | 12
C=CCn1c(SCC(=O)NCC2CCCO2)nc2scc(-c3ccco3)c2c1=O (stereo not drawn) | -3 | 0.2 | 81* | 0.2 | 78*
CCn1c(SCC(=O)Nc2ccccc2N2CCOCC2)nnc1-c1ccccc1O | 1 | 0.8 | 49 | 0.5 | 17
Cc1ccc(-c2cc(C(=O)N/N=C/c3c(C)nn(-c4ccccc4)c3C)[nH]n2)cc1 | 4 | 0.7 | 25 | 0.8 | 29
CCOC(=O)c1cccc(NC(=O)CSc2nnc(-c3ccncc3)n2CCCOC)c1 | 0 | 0.5 | 64* | 0.4 | 50*
O=C1NC(=O)C(CC(=O)N(Cc2ccco2)C2(C(=O)NC3CCCC3)CCCCC2)N1 (stereo not drawn) | 1 | 1 | -17 | 1.2 | -1
CCn1c(SCC(=O)Nc2ccc(NC(=O)c3ccco3)c(OC)c2)nc2ccccc2c1=O | -2 | 0.9 | -4 | 1 | 8
COc1ccc(C(C(=O)NC2CCCCC2)N(C(=O)Cc2c[nH]c3ccccc23)c2ccc(NC(C)=O)cc2)cc1OC (stereo not drawn) | 6 | 0.7 | 36 | 0.6 | 28
O=C(Nc1cccc(-c2nnc(-c3ccccc3)o2)c1)c1ccco1 | . | 0.9 | 23 | 0.8 | 14
O=C(CN1CCN(S(=O)(=O)c2ccc(Cl)cc2)CC1)NC(=O)NC1CCCCC1 | 3 | 0.8 | -5 | 1.1 | 19
SMILES | EphB4 antag | CYP2C19 activ | CYP2C9 inh | CYP2C9 act | CYP2C19 inh
Cc1c(Cl)cccc1NC(=O)c1nc(C)n(-c2cc(OC(C)C)c(Cl)cc2Cl)n1 | 4 | 0.9 | 83* | 0.2 | 7
CCCNC(=S)Nc1ccc(Oc2ccccc2)cc1 | 5 | 0.3 | 42 | 0.6 | 68*
CC1Cc2nc(SCC(=O)N3CCCC3)n(C)c(=O)c2S1 (stereo not drawn) | . | 1.1 | 8 | 0.9 | -10
Cc1ccc2c(c1)c(C)c(C)n2CC(O)Cn1nc(C)c(Br)c1C (stereo not drawn) | 7 | 0 | 96* | 0 | 97*
CCOC(=O)CC1C(=O)NCCN1C(=O)c1cc2c(=O)n3ccccc3nc2s1 (stereo not drawn) | -7 | 1.1 | -3 | 1 | -12
COc1ccc(NC(=O)COc2ccccc2C#N)c(S(=O)(=O)N2CCCCC2)c1 | . | 0.9 | 45 | 0.6 | 10

Assay outcomes: PubChem BioAssay, several laboratories
